An excerpt weighted towards active compounds, which were near 7.3% of everything screened.
HCV inhibitor: HCV inhibition; Huh7.5.1 HCVcc-Cre infection, luciferase reporter, 44 h; Potency, µM (titrated, usually from 41.8 µM), most hits filed as inhibitors; AID 651820; 340,000 compounds, 3.4% hits
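1,000 cells/well; 4 h culture; + compound; + HCVcc-Cre (~0.5 moi); 44 h; luciferase substrate, RT 15 min; read 15 sec.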
AmpC no deterg: blocks E. coli AmpC beta-lactamase in detergent-free assay; P00811; AmpC nitrocefin hydrolysis, absorbance 480 nm, 0.0001% Triton; Potency, µM (doses to about 57.1 µM), most hits filed as inhibitors; 330,000 compounds, 0.52% hits; AID 485341; also: nearly all actives have a fitted effect of over 20% in size
Target sequence (P00811 whole entry, looked up): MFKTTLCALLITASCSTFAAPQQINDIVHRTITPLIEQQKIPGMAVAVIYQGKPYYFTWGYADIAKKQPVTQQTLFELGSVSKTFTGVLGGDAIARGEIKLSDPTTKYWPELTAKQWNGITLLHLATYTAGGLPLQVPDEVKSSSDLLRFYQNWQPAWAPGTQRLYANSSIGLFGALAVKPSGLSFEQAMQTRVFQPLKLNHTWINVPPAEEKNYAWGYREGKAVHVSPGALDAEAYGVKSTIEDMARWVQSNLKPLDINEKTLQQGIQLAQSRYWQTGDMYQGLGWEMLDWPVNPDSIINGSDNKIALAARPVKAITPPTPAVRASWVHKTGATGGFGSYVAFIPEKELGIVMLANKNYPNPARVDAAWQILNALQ
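AmpC (5.3 nM in the dispensed reagent) in 20 mM phosphate pH 7.0 with 0.01% (detergent screen) or 0.0001% Triton X-100 was preincubated with compounds for 15 min at room temperature. Nitrocefin was then added from an 800 uM solution, and hydrolysis was followed at 480 nm.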
HCMV antiviral: blocks human cytomegalovirus replication | HFF cells, HCMV-luciferase reporter, 72 h; hits give low values | activity change, negative = inhibition, % at 57.5 µM | 410,000 compounds, 4.5% hits; in the data active = activity change below about -60%; inconclusive = no clear call, values can overlap the other calls; inactive = above about -39%
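Luciferase read-out from HCMV-luciferase-infected HFFs (MOI 1 PFU/cell) 72 h post infection at 37C; compounds added after 16 h cell attachment; activity normalized between buffer-only basal and Salinomycin (10uM) inhibitor controls.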
FMDV antiviral: antivirals against foot and mouth disease virus; Potency, µM (titrated, usually from 57.9 µM), hits mostly inhibitors; 410,000 compounds, 1.2% hits; FMDV antiviral cell-based qHTS; calls by dose curve; tested in HEK293T cells; also: read-out not given here; nearly all actives have a fitted effect of over 45% in size
AmpC inh detg: blocks E. coli AmpC beta-lactamase in detergent assay; AmpC hydrolysis of nitrocefin, absorbance 480 nm, 0.01% Triton; Potency, µM (series often up to 114 µM), actives largely listed as inhibitors; 370,000 compounds, 0.041% hits; AID 485294; also: nearly all actives have a fitted effect of over 25% in size
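AmpC (5.3 nM in the dispensed reagent) in 20 mM phosphate pH 7.0 with 0.01% (detergent screen) or 0.0001% Triton X-100 was preincubated with compounds for 15 min at room temperature. Nitrocefin was then added from an 800 uM solution, and hydrolysis was followed at 480 nm.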
Each line names hits and unclear results; the compound was inactive in the other large screens. Unless noted, calls follow the shape of the dose curve; as a rule, active = well fitted curve in the direction sought with a large enough effect; inconclusive = small, poorly fitted or top-dose-only effect, or another doubt; inactive = no such curve, though single readings can be large; an effect the other way counts as inactive or inconclusive.

O=C(N[C@H]1CC[C@H](CCNS(=O)(=O)c2ccc(Cl)cc2)O[C@@H]1CO)c1cccc(F)c1	HCMV antiviral -101, FMDV antiviral inconclusive (no result: HCV inhibitor, AmpC no deterg, AmpC inh detg)
COc1ccc(C(=O)Nn2c(SCC(=O)NC3CCCC3)nc3ccccc3c2=O)cc1	FMDV antiviral 18µM, AmpC inh detg inconclusive
CC(=O)C1CCC2(O)C3CCC4=CC(=O)CCC4(C)C3CCC12C (stereo not given)	none (no result: AmpC no deterg, AmpC inh detg)
Cc1ccc(OCCC(=O)OCC(=O)NC2CCCCC2)cc1	none (no result: HCV inhibitor, AmpC no deterg, AmpC inh detg)
CCOc1ccc(Nc2nc(NCC3CCCO3)c3ccccc3n2)cc1 (stereo not given)	HCV inhibitor inconclusive, FMDV antiviral 25µM
Cc1ccccc1-n1cc(CNC(=O)CN2Cc3ccccc3OC(C)C2)cn1 (stereo not given)	none (no result: HCV inhibitor, AmpC no deterg, HCMV antiviral, AmpC inh detg)
CCc1cc(-c2nnn(CCC3COCCO3)c2CC)ccc1-c1cn(CCc2c[nH]c3ccccc23)nn1 (stereo not given)	HCMV antiviral -80.0 (no result: HCV inhibitor, AmpC no deterg, AmpC inh detg)
Cc1cc(NC(=O)CSc2nc3ccccc3c(=O)n2C2CCCC2)no1	HCMV antiviral -62, AmpC inh detg inconclusive
Cc1c(C)c2cccnc2c2ncccc12	HCV inhibitor 3.2µM, FMDV antiviral inconclusive (no result: HCMV antiviral)
CCOC(=O)c1ccc(NC(=O)c2nc(S(=O)(=O)Cc3ccccc3)ncc2Cl)cc1	HCV inhibitor 10µM, HCMV antiviral -99, FMDV antiviral 35µM
CCOc1ccc2[nH]c(=O)c(CN(Cc3cccs3)Cc3nnnn3C(C)(C)C)cc2c1	HCMV antiviral inconclusive (no result: FMDV antiviral)
O=C(NCc1cccc(Cl)c1)c1ccncc1	none
Oc1ccc(C[C@H]2CNC(=S)N2CC2CCCN2C[C@H](Cc2ccccc2)N2C[C@H](Cc3ccc(O)cc3)N(CCc3ccccc3)C2=S)cc1 (stereo not given in full)	HCV inhibitor 2.2µM, HCMV antiviral inconclusive (no result: AmpC no deterg, AmpC inh detg)
COCCNC(=O)c1sc2nc(-c3ccccc3)cn2c1C	none
CCOC(=O)c1ccccc1NC(=O)N1CCC(CN2CCOCC2)CC1	none (no result: HCV inhibitor, AmpC no deterg)
Cc1ccc(OCc2nnc(NC(=O)c3ccco3)s2)cc1	AmpC inh detg inconclusive
O=C(Nc1ccc(-c2nc3ncccc3o2)cc1)c1ccc([N+](=O)[O-])o1	HCV inhibitor 3.5µM, HCMV antiviral -76
O=C(CN1C(=O)CCOc2ccccc21)Nc1ccc(Cl)c(S(=O)(=O)N2CCOCC2)c1	AmpC inh detg inconclusive
Cc1nc(-c2ccc(S(=O)(=O)N3CCCCCC3)cc2)cs1	none
Cn1c(-c2ccc3ccccc3n2)[n+](C)c2ccccc21	HCV inhibitor inconclusive, HCMV antiviral -72
CCC1C/C(=C/c2ccco2)C(=O)/C(=C/c2ccco2)C1 (stereo not given)	HCV inhibitor inconclusive, AmpC inh detg inconclusive (no result: HCMV antiviral, FMDV antiviral)
CC(C)(C)OC(=O)N/N=C/c1cc(N=Nc2ccccc2)ccc1O	HCV inhibitor 32µM, FMDV antiviral inconclusive
CSCc1cc(N(C)c2ccccc2)nc(-c2ccccn2)n1	HCV inhibitor 2.82µM, HCMV antiviral -84.9
Cc1cccc2c(C(=O)N3CCN(C(=O)c4ccco4)CC3)cc(-c3cccc(Br)c3)nc12	HCV inhibitor inconclusive, HCMV antiviral -64, FMDV antiviral 18µM
O=C1CN=C(c2ccccc2)c2oc3ccc(Br)cc3c2N1	none
COc1ccccc1NC(=O)N1CCN(c2ccnc3cc(Cl)ccc23)CC1	HCV inhibitor inconclusive, HCMV antiviral -67, FMDV antiviral inconclusive
CCc1cccc(N2C(=O)N(Cc3c(F)cccc3Cl)c3ccccc3S2(=O)=O)c1	none (no result: HCV inhibitor, AmpC no deterg)
Cc1ccc(CN2CCc3nnc(C(NS(C)(=O)=O)C(C)C)n3CC2)cc1C (stereo not given)	none (no result: HCV inhibitor, AmpC no deterg, HCMV antiviral, AmpC inh detg)
COC(=O)Cc1ccc(NC(=S)N2CCC(Cc3ccccc3)CC2)cc1	none
O=C(NCC1CCCO1)c1cccc(Oc2ccc([N+](=O)[O-])cc2)c1 (stereo not given)	HCV inhibitor inconclusive, HCMV antiviral -88, FMDV antiviral inconclusive
Cc1cc2c3c(c1)C(C)(c1ccccc1)CC(C)(C)N3C(=O)C21C(C#N)=C(N)OC2=C1C(=O)CC(C)(C)C2 (stereo not given)	HCV inhibitor inconclusive, HCMV antiviral -72, FMDV antiviral inconclusive
COc1ccc(-c2noc(CC(=O)N(C)c3ccccc3F)n2)cc1	none (no result: HCV inhibitor, AmpC no deterg)
CN(Cc1ccccc1)C(=O)c1ccc(NC(=O)Cc2ccc(NC(=O)C3CCCN(C(=O)C4CCC4)C3)cc2)cc1 (stereo not given)	HCV inhibitor inconclusive, FMDV antiviral inconclusive (no result: AmpC no deterg, AmpC inh detg)
CCC(=O)OC1=C(C(C)=O)N(Cc2ccccc2)S(=O)(=O)c2ccccc21	none (no result: HCV inhibitor, AmpC no deterg)
CCNC(=O)O/N=C(\C)c1sc(-c2ccc(Cl)cc2)nc1C	HCV inhibitor 10µM
CC(C)CC(=O)Nc1ccc2c(c1)oc1ccccc12	HCV inhibitor 22µM
Cc1cc(NC(=O)CS(=O)(=O)c2cn(Cc3ccc(F)cc3)c3ccccc23)no1	HCV inhibitor inconclusive, FMDV antiviral inconclusive, AmpC inh detg inconclusive
O=C(NC1CC(=O)N(c2ccccc2)C1)C(c1ccccc1)c1ccccc1 (stereo not given)	none (no result: HCV inhibitor, AmpC no deterg)
Cc1ccc(NS(=O)(=O)c2cc(C(=O)Nc3cccc([N+](=O)[O-])c3)ccc2C)cc1	HCV inhibitor inconclusive
Cc1cc(=O)c2ccccc2n1CC(=O)NCc1ccccc1	HCV inhibitor inconclusive, HCMV antiviral -71, FMDV antiviral inconclusive
COc1cc(O)c(C(CC(=O)N2CCOCC2)c2ccc(N(C)C)cc2)c(OC)c1 (stereo not given)	none
CCOc1ccc(-c2nnc(SCC(=O)NCc3ccc(C)cc3)nc2-c2ccc(OCC)c(OC)c2)cc1OC	none (no result: HCV inhibitor, AmpC no deterg)
O=C(CSc1nc2ccc([N+](=O)[O-])cc2s1)NCC1CCCO1 (stereo not given)	HCV inhibitor inconclusive, HCMV antiviral -71
Cc1nc(C)n(CC(=O)NCC2Cc3cc(-c4ccsc4)cc(Cl)c3O2)n1 (stereo not given)	none (no result: HCV inhibitor, AmpC no deterg, HCMV antiviral, AmpC inh detg)
CCN(CC)c1ncnc2c1sc1nc(N3CCOCC3)c3c(c12)CCC3	none (no result: HCV inhibitor, HCMV antiviral, FMDV antiviral)
CCCCCC(=O)N/N=C/c1ccc([N+](=O)[O-])o1	HCV inhibitor inconclusive
O=C(Nc1ccc(Cl)c(Cl)c1)OCc1cnc(Cl)s1	HCV inhibitor 11µM
COc1ccc(NC(=O)CN2CCCC2c2cccs2)cc1S(=O)(=O)N1CCCCC1 (stereo not given)	HCV inhibitor inconclusive, HCMV antiviral inconclusive, FMDV antiviral 40µM
Cn1c(SCc2cccc([N+](=O)[O-])c2)nc2c(c1=O)SCC2	HCV inhibitor inconclusive, HCMV antiviral -72, FMDV antiviral 28µM, AmpC inh detg inconclusive
Cc1nc2nncn2c(N2CCN(c3ccccc3)CC2)c1C	HCMV antiviral -74 (no result: HCV inhibitor, AmpC no deterg)
